Measurements taken from PMC6919601, “Identification of Plasmodium dipeptidyl aminopeptidase allosteric inhibitors by high throughput screening” (PLoS ONE, 2019).
About 230 (0.21%) of roughly 110,000 compounds showed an effect of 50% or more. The sample as a whole holds a higher share of strong results than the screen did.

Molecular target: DPAP1 (Plasmodium falciparum, UniProt Q8IIJ9)
Test: primary screen, percent inhibition; read by cleavage of a fluorogenic dipeptide substrate; higher = more effect of the substance
Design: species or system P. falciparum D10 trophozoite lysates; single well
Protocol: HTS was performed in black 384-well plates. The first and last two columns of each plate contained our negative (DMSO) and positive (10 μM JCP410) controls, and the 20 central columns the test compounds at 10 μM. Compounds were first diluted 50-fold into assay buffer (50 mM sodium acetate, 5 mM MgCl2, 10 mM β-mercaptoethanol, and 0.1% CHAPS, pH 5.5) from a 10 mM DMSO stock plates. One microliter of this 200 μM intermediate stock plate was dispensed into the assay plate. […] After 30 min, the reaction was quenched with 20 μL of 0.5 M acetic acid, and the fluorescent intensity measured at 523 nm (λex = 492 nm) using an Analyst HT multimode plate reader (Molecular Devices).
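Further: 30 min substrate incubation versus DMSO and 10 µM JCP410 controls.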

DPAP1, sequence (Q8IIJ9 whole entry, looked up): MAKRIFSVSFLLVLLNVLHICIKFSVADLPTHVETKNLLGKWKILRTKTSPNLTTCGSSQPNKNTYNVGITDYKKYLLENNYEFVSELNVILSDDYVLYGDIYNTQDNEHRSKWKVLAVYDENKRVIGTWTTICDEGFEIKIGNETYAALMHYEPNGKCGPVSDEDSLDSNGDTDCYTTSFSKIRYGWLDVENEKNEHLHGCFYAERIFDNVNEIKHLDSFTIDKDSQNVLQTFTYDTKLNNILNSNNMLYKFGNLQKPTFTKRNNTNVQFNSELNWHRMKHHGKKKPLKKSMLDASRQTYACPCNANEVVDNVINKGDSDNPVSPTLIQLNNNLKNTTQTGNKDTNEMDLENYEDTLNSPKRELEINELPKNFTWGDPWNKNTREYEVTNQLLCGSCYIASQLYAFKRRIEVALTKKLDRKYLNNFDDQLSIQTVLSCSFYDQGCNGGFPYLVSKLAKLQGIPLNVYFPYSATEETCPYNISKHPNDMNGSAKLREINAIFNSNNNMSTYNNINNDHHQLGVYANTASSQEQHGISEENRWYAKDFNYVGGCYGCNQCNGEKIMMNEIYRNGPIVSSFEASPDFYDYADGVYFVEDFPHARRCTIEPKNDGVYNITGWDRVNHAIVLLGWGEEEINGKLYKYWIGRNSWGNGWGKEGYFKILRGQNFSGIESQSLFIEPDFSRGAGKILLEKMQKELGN

Compared with O=C(Nc1cccc(Cl)c1)N1CCC(Cc2ccccc2)CC1, O=C(CCc1nnc2n(CCc3ccccc3)c(=O)c3ccccc3n12)N1CCOCC1 is higher in “% Inhibition @ 10 uM” value: 0.727% for the first, 0.981% for the second.

Compared with Cc1cccc(NS(=O)(=O)c2ccccc2)n1, Cc1ccccc1-c1ccccc1N is higher in “% Inhibition @ 10 uM” value: -3.56% for the first, -0.305% for the second.

Compared with COc1ccc(-c2cc(C(=O)N3CCOCC3)c3ccccc3n2)cc1, CCOc1ccc(-c2cn(-c3ccccc3F)c(S)n2)cc1 is higher in “% Inhibition @ 10 uM” value: 0.245% for the first, 56.2% for the second.

Compared with COc1cc(C2C(C#N)=C(N)OC3=C2C(=O)CCC3)cc(OC)c1OC (stereo not drawn), CCc1cc2c(cc3c(=O)n(CC(=O)NCCc4ccc(OC)c(OC)c4)nc(CC)n32)s1 is higher in “% Inhibition @ 10 uM” value: 0.687% for the first, 3.29% for the second.

Compared with O=C(NCc1ccccc1Br)C1CCCN(c2nnc(N3CCCC3=O)s2)C1 (stereo not drawn), CC1CC(C)CN(CCCNC(=O)Cn2ncn3nc(-c4cccs4)cc3c2=O)C1 (stereo not drawn) is higher in “% Inhibition @ 10 uM” value: -4.68% for the first, 2.27% for the second.

First: CC(C)CC(NC(=O)N1CCC(N2CCCCC2)CC1)C(=O)NCC#N (stereo not drawn)
Second: COc1cc(CN2CCN(c3ccccc3C)CC2)cc(OC)c1
The “% Inhibition @ 10 uM” value of the first is lower: -0.972% for the first, 1.9% for the second.

First: COc1ccc(CNC(=O)Cn2ncn3cccc3c2=O)cc1
Second: Cc1ccc(S(=O)(=O)c2cc3c(=O)n4ccccc4nc3n(CCO)c2=N)cc1
The “% Inhibition @ 10 uM” value of the first is lower: -5.15% for the first, -4.59% for the second.

Going from COc1ccccc1-n1cc(-c2ccccc2)nc1S to Fc1ccccc1-n1cc(-c2ccccc2)nc1S, the “% Inhibition @ 10 uM” value falls from 58.6% to 45.3%.

First: CCOc1cccc(-n2cc(-c3ccccc3)nc2S)c1
Second: Sc1nc(-c2ccccc2)cn1-c1ccccc1
The “% Inhibition @ 10 uM” value of the first is higher: 42.6% for the first, 37.1% for the second.

First: COc1ccc(OC)c(-n2cc(-c3ccccc3)nc2SC)c1
Second: Cc1nn(C)c2c1c(-c1ccccc1)cc(=O)n2Cc1cccc(F)c1
The “% Inhibition @ 10 uM” value of the first is higher: 4.49% for the first, 2.65% for the second.

Going from Cc1ccc(C(=O)NC2(C(F)(F)F)C(=O)Nc3c2c(=O)[nH]c(=O)n3-c2ccc(Cl)cc2)cc1 (stereo not drawn) to O=C1NC(=O)/C(=C\c2ccc(-c3ccc(Cl)cc3)o2)S1, the “% Inhibition @ 10 uM” value rises from -3.39% to 6.08%.

First: COc1cc(CN2CCN(c3cccc(C)c3C)CC2)cc(OC)c1
Second: COc1ccc(CN2CCN(c3cccc(C)c3C)CC2)cc1OC
The “% Inhibition @ 10 uM” value of the first is higher: 55.4% for the first, 9.04% for the second.

Going from O=C1NC(=O)/C(=C\c2ccc(-c3ccc(Cl)c(C(=O)O)c3)o2)S1 to O=C1NC(=O)/C(=C/c2ccc(-c3ccc(O)c(C(=O)O)c3)o2)S1, the “% Inhibition @ 10 uM” value rises from 8.24% to 64.8%.

Compared with OCCN(Cc1ccccc1)CC1CC=CCC1 (stereo not drawn), COC(=O)c1cc(O)nc(SCc2cccc(C)c2)n1 is higher in “% Inhibition @ 10 uM” value: 1.38% for the first, 4.47% for the second.

First: CCCn1c(=N)c(S(=O)(=O)c2ccc(C)cc2)cc2c(=O)n3ccccc3nc21
Second: Cc1ccc(S(=O)(=O)c2cc3c(=O)n4ccccc4nc3n(C)c2=N)cc1
The “% Inhibition @ 10 uM” value of the first is lower: 3.99% for the first, 57.9% for the second.
